# Inconclusive results are not listed. Entries that show only a call come without a potency. Activity calls are given as the source filed them. Calls follow the shape of the dose curve; as a rule, active = well fitted inhibition curve with a large enough effect; inconclusive = small, poorly fitted or top-dose-only effect; inactive = flat fitted curve, though single readings scatter.
# What was measured:
# Assay in all cases: qHTS profiling for inhibitors of Plasmodium falciparum proliferation (AID 504749); also: nearly all actives have a fitted effect of over 60% in size
# Settings in all cases: P. falciparum in erythrocytes, SYBR Green DNA, 72 h; series mostly up to 28.7 µM
# [1] = test system: CP247
# How it was run: (§1)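 Fluorescence of SYBR Green-bound parasite DNA, read at 485/535 nm, served as the growth measure. Infected erythrocytes were cultured with compound 72 h; artemisinin (0.29 uM) and DMSO wells defined the normalization range.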
# [2] = test system: CP250
# How it was run: as §1
# [3] = test system: CP252
# How it was run: as §1
# [4] = test system: CP256
# How it was run: as §1
# [5] = test system: CP260
# How it was run: as §1
# [6] = test system: CP262
# How it was run: as §1
# [7] = test system: CP265
# How it was run: as §1
# [8] = test system: CP266
# How it was run: as §1
# [9] = test system: CP268
# How it was run: as §1
# [10] = test system: CP269
# How it was run: as §1
# [11] = test system: CP286
# How it was run: as §1
# [12] = test system: CP291
# How it was run: as §1
# [13] = test system: CP297
# How it was run: as §1
# [14] = test system: CP305
# How it was run: as §1
# [15] = test system: CP315
# How it was run: as §1
# [16] = test system: CP325
# How it was run: as §1
# [17] = test system: CP329
# How it was run: as §1
# [18] = test system: CP335
# How it was run: as §1
# [19] = test system: DFO2036
# How it was run: as §1
# [20] = test system: DIV14
# How it was run: as §1
# Potency is read from the fitted curve at half-maximal effect.
Structure (SMILES),Potency [1],Potency [2],Potency [3],Potency [4],Potency [5],Potency [6],Potency [7],Potency [8],Potency [9],Potency [10],Potency [11],Potency [12],Potency [13],Potency [14],Potency [15],Potency [16],Potency [17],Potency [18],Potency [19],Potency [20]
FC(F)(F)C(F)(F)C(F)(F)C(F)(F)C(F)(F)C(F)(F)C(F)(F)C(F)(F)Br,inactive,inactive,inactive,inactive,inactive,inactive,inactive,inactive,inactive,inactive,inactive,inactive,inactive,inactive,inactive,inactive,inactive,inactive,inactive,inactive
CC(=O)OCC(=O)[C@H]1CC[C@H]2[C@@H]3CCC4=CC(=O)CC[C@]4(C)[C@H]3CC[C@]12C,inactive,inactive,inactive,inactive,inactive,inactive,inactive,inactive,inactive,inactive,inactive,inactive,inactive,inactive,inactive,inactive,inactive,inactive,inactive,inactive
C[C@@H](O)[C@H]1C(=O)N2C(C(=O)O)=C(S[C@@H]3CN[C@H](CNS(N)(=O)=O)C3)[C@H](C)[C@H]12,inactive,inactive,inactive,inactive,inactive,inactive,inactive,inactive,inactive,inactive,inactive,inactive,inactive,inactive,inactive,inactive,inactive,inactive,inactive,inactive
OCc1ccccn1,inactive,inactive,inactive,inactive,inactive,inactive,inactive,inactive,inactive,inactive,inactive,inactive,inactive,inactive,inactive,inactive,inactive,inactive,inactive,inactive
CCNC(=O)NCc1cccc(Cl)c1,inactive,inactive,inactive,inactive,inactive,inactive,inactive,inactive,inactive,inactive,inactive,inactive,inactive,inactive,inactive,inactive,inactive,inactive,inactive,inactive
CC(=O)Oc1ccc(C)cc1,inactive,inactive,inactive,inactive,inactive,inactive,inactive,inactive,inactive,inactive,inactive,inactive,inactive,inactive,inactive,inactive,inactive,inactive,inactive,inactive
Nc1ccc(C(=O)NCC(=O)O)cc1,inactive,inactive,inactive,inactive,inactive,inactive,inactive,inactive,inactive,inactive,inactive,inactive,inactive,inactive,inactive,inactive,inactive,inactive,inactive,inactive
Cc1cc(C)cc(OCC2CNC(=O)O2)c1 (configuration not stated),inactive,inactive,inactive,inactive,inactive,inactive,inactive,inactive,inactive,inactive,inactive,inactive,inactive,inactive,inactive,inactive,inactive,inactive,inactive,inactive
CCN1/C(=C/C=C/c2sc3ccccc3[n+]2CC)Sc2ccccc21,251 nM (active),178 nM (active),141 nM (active),100 nM (active),158 nM (active),190 nM (active),224 nM (active),675 nM (active),536 nM (active),379 nM (active),50.1 nM (active),379 nM (active),849 nM (active),190 nM (active),757 nM (active),601 nM (active),426 nM (active),107 nM (active),100 nM (active),478 nM (active)
C=C[C@@]1(C)CC(=O)[C@]2(O)[C@@]3(C)[C@@H](O)CCC(C)(C)[C@@H]3[C@H](O)[C@H](OC(C)=O)[C@@]2(C)O1,inactive,inactive,inactive,inactive,inactive,inactive,inactive,inactive,inactive,inactive,inactive,inactive,inactive,inactive,inactive,inactive,inactive,inactive,inactive,inactive
N#CCC(=O)NN,inactive,inactive,inactive,inactive,inactive,inactive,inactive,inactive,inactive,inactive,inactive,inactive,inactive,inactive,inactive,inactive,inactive,inactive,inactive,inactive
O=C(Nc1ccc([N+](=O)[O-])cc1)Nc1ccc([N+](=O)[O-])cc1,inactive,inactive,inactive,inactive,3550 nM (active),inactive,inactive,inactive,inactive,inactive,3160 nM (active),inactive,inactive,inactive,inactive,inactive,inactive,4780 nM (active),inactive,
CCCCC(CC)COC(=O)c1ccc(N(C)C)cc1 (configuration not stated),inactive,inactive,inactive,inactive,inactive,inactive,inactive,inactive,inactive,inactive,inactive,inactive,inactive,inactive,inactive,inactive,inactive,inactive,inactive,
Cc1c[nH]c2ccccc12,inactive,inactive,inactive,inactive,inactive,inactive,inactive,inactive,inactive,inactive,inactive,inactive,inactive,inactive,inactive,inactive,inactive,inactive,inactive,inactive
Nc1nc(-c2ccccc2)c(Br)c(=O)[nH]1,inactive,inactive,inactive,inactive,inactive,inactive,inactive,inactive,inactive,inactive,inactive,inactive,inactive,inactive,inactive,inactive,inactive,inactive,inactive,inactive
CC(C)CCCC(C)N (configuration not stated),inactive,inactive,inactive,inactive,inactive,inactive,inactive,inactive,inactive,inactive,inactive,inactive,inactive,inactive,inactive,inactive,inactive,inactive,inactive,inactive
NCCNC(=O)c1ccc(Cl)cn1,inactive,inactive,inactive,inactive,inactive,inactive,inactive,inactive,inactive,inactive,inactive,inactive,inactive,inactive,inactive,inactive,inactive,inactive,inactive,inactive
CCCN(CCC)S(=O)(=O)c1ccc(C(=O)O)cc1,inactive,inactive,inactive,inactive,inactive,inactive,inactive,inactive,inactive,inactive,inactive,inactive,inactive,inactive,inactive,inactive,inactive,inactive,inactive,inactive
CCc1oc2ccccc2c1C(=O)c1cc(I)c(O)c(I)c1,inactive,inactive,inactive,inactive,inactive,inactive,inactive,inactive,inactive,inactive,inactive,inactive,inactive,inactive,inactive,inactive,inactive,inactive,inactive,inactive
CCCCCCCCCCCCCCCC(=O)O,inactive,inactive,inactive,inactive,inactive,inactive,inactive,inactive,inactive,inactive,inactive,inactive,inactive,inactive,inactive,inactive,inactive,inactive,inactive,inactive
C/C=C/c1ccc(O)c(OC)c1,inactive,inactive,inactive,inactive,inactive,inactive,inactive,inactive,inactive,inactive,inactive,inactive,inactive,inactive,inactive,inactive,inactive,inactive,inactive,
CC(=O)NC(=O)c1ccccc1O,inactive,inactive,inactive,inactive,inactive,inactive,inactive,inactive,inactive,inactive,inactive,inactive,inactive,inactive,inactive,inactive,inactive,inactive,inactive,inactive
Nc1ccc(S(=O)(=O)Nc2cnc3ccccc3n2)cc1,inactive,inactive,inactive,inactive,inactive,inactive,inactive,inactive,inactive,inactive,inactive,inactive,inactive,inactive,inactive,inactive,inactive,inactive,inactive,inactive
OC1C(O)C(O)C(O)C(O)C1O (configuration not stated),inactive,inactive,inactive,inactive,inactive,inactive,inactive,inactive,inactive,inactive,inactive,inactive,inactive,inactive,inactive,inactive,inactive,inactive,inactive,inactive
CCCCNC(=O)NS(=O)(=O)c1ccc(N)cc1,inactive,inactive,inactive,inactive,inactive,inactive,inactive,inactive,inactive,inactive,inactive,inactive,inactive,inactive,inactive,inactive,inactive,inactive,inactive,inactive
CCOC(=O)c1ccc(N)cc1,inactive,inactive,inactive,inactive,inactive,inactive,inactive,inactive,inactive,inactive,inactive,inactive,inactive,inactive,inactive,inactive,inactive,inactive,inactive,inactive
